Measured values reported in PubChem BioAssay (NCATS).
“And” between values parts separate entries of the source, which are not always exact repeats. Identical values can stand only once. Results filed as inconclusive are left out. A call without a number means that no potency is given here. The source made the active and inactive calls. The call rests on the fitted dose curve; in most records, active means well fitted cell-killing curve with a large enough effect; inconclusive means small, poorly fitted or top-dose-only effect, or effect the other way; inactive means flat fitted curve, though single readings scatter.

The compounds below were run on CASKI (assay: Primary qHTS to identify gynecologic anti-cancer compounds using libraries of approved drugs and bioactive compounds (AID 1345084; further: nearly all actives have a fitted effect of over 55% in size)). Details: Gynecologic cancer cell panel viability, ATPlite luminescence, 48 h; series mostly up to 57.5 µM.
Method in brief: (§1)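 Cytotoxicity screen measuring ATP content by luciferase luminescence. Each compound is applied at five concentrations for 48 h at 37 C with 5% CO2.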
Potency means the concentration at half of the fitted maximal effect.

| Structure (SMILES) | Potency |
| --- | --- |
| O=C(O)c1cccnc1Nc1cccc(C(F)(F)F)c1 | inactive |
| Cc1cc(C2CCCCC2)n(O)c(=O)c1 | inactive |
| Cc1cc(=O)c2c(O)c3c(O)cc(=O)c4c3c3c(cc(O)c1c23)C(C)(C)C=4O | 2 µM (active) |
| CCCCN(CCCC)CCC(O)c1cc2c(Cl)cc(Cl)cc2c2cc(C(F)(F)F)ccc12 (centres undefined) | inactive |
| Cc1c(C(=O)NN2CCCCC2)nn(-c2ccc(Cl)cc2Cl)c1-c1ccc(Cl)cc1 | inactive |
| CCN(CC)CCOc1ccc(Cc2ccccc2)cc1 | inactive |
| COc1cc(C(C)=O)ccc1OCCCN1CCC(c2noc3cc(F)ccc23)CC1 | inactive |
| COc1c2occc2cc2ccc(=O)oc12 | inactive |
| Cc1ccc(Nc2nccc(N(C)c3ccc4c(C)n(C)nc4c3)n2)cc1S(N)(=O)=O | inactive |
| CCCS(=O)c1ccc2nc(NC(=O)OC)[nH]c2c1 (centres undefined) | inactive |
| COC1=C(OC)C(=O)C(CCCCCCCCCCO)=C(C)C1=O | inactive |
| CN1CCC(=C2c3ccccc3CCc3sccc32)CC1 | inactive |
| Cc1cccc(CN2CCN(C(c3ccccc3)c3ccc(Cl)cc3)CC2)c1 (centres undefined) | inactive |
| O=C(O)c1cc(=O)c2c(OCC(O)COc3cccc4oc(C(=O)O)cc(=O)c34)cccc2o1 | inactive |
| Cc1ccc(NC(=O)c2ccc(CN3CCN(C)CC3)cc2)cc1Nc1nccc(-c2cccnc2)n1 | inactive |
| OC(CN1CCN(c2cccc(Cl)c2)CC1)C(c1ccccc1)c1ccccc1 (centres undefined) | inactive |
| NNc1nncc2ccccc12 | inactive |
| O=C1CCc2ccc(OCCCCN3CCN(c4cccc(Cl)c4Cl)CC3)cc2N1 | inactive |
| Cc1ccc(C(=O)c2cc(O)c(O)c([N+](=O)[O-])c2)cc1 | inactive |
| CN(C)c1ccc2nc3ccc(=[N+](C)C)cc-3sc2c1 | 7.08 µM (active) |
| Cc1ncc([N+](=O)[O-])n1CC(C)O (centres undefined) | inactive |
| CN(C)C(=O)[C@H](O)[C@H](Cc1ccccc1)NC(=O)c1cc2cc(Cl)ccc2[nH]1 | inactive |
| COc1ccccc1N1CCN(CCN(C(=O)C2CCCCC2)c2ccccn2)CC1 | inactive |
| CN(C)[C@@H](CCOc1cccc2ccccc12)c1ccccc1 | inactive |

Each compound was assayed on Es-2 in the same assay as above. Details: Gynecologic cancer cell panel viability, ATPlite luminescence, 48 h; series mostly up to 57.5 µM.
Method in brief: as §1

| Structure (SMILES) | Potency |
| --- | --- |
| O=C(O)c1cccnc1Nc1cccc(C(F)(F)F)c1 | inactive |
| Cc1cc(C2CCCCC2)n(O)c(=O)c1 | 14.1 µM (active) |
| Cc1cc(=O)c2c(O)c3c(O)cc(=O)c4c3c3c(cc(O)c1c23)C(C)(C)C=4O | 3.16 µM (active) |
| CCCCN(CCCC)CCC(O)c1cc2c(Cl)cc(Cl)cc2c2cc(C(F)(F)F)ccc12 (centres undefined) | inactive |
| Cc1c(C(=O)NN2CCCCC2)nn(-c2ccc(Cl)cc2Cl)c1-c1ccc(Cl)cc1 | inactive |
| CC(=O)O[C@H]1C(=O)[C@@]2(C)C([C@H](OC(=O)c3ccccc3)[C@]3(O)C[C@H](OC(=O)[C@H](O)[C@@H](NC(=O)c4ccccc4)c4ccccc4)C(C)=C1C3(C)C)[C@]1(OC(C)=O)CO[C@@H]1C[C@@H]2O (some centres undefined) | 0.282 µM (active) |
| CCN(CC)CCOc1ccc(Cc2ccccc2)cc1 | inactive |
| COc1cc(C(C)=O)ccc1OCCCN1CCC(c2noc3cc(F)ccc23)CC1 | inactive |
| COc1c2occc2cc2ccc(=O)oc12 | inactive |
| Cc1ccc(Nc2nccc(N(C)c3ccc4c(C)n(C)nc4c3)n2)cc1S(N)(=O)=O | inactive |
| COc1cc(Nc2c(C#N)cnc3cc(OCCCN4CCN(C)CC4)c(OC)cc23)c(Cl)cc1Cl | 6.31 µM (active) and 14.1 µM (active) |
| CCCS(=O)c1ccc2nc(NC(=O)OC)[nH]c2c1 (centres undefined) | inactive |
| CCCCCCCCOc1ccccc1C(=O)Nc1ccc(C(=O)OCC[N+](C)(CC)CC)cc1 | inactive |
| CN1CCC(=C2c3ccccc3CCc3sccc32)CC1 | inactive |
| Cc1cccc(CN2CCN(C(c3ccccc3)c3ccc(Cl)cc3)CC2)c1 (centres undefined) | inactive |
| O=C(O)c1cc(=O)c2c(OCC(O)COc3cccc4oc(C(=O)O)cc(=O)c34)cccc2o1 | inactive |
| CC(C)Oc1ccc2c(=O)c(-c3ccccc3)coc2c1 | 5.01 µM (active) |
| CC[C@]1(O)C[C@H]2CN(CCc3c([nH]c4ccccc34)[C@@](C(=O)OC)(c3cc4c(cc3OC)N(C=O)[C@H]3[C@@](O)(C(=O)OC)[C@H](OC(C)=O)[C@]5(CC)C=CCN6CC[C@]43[C@@H]65)C2)C1 | 0.891 µM (active) |
| NNc1nncc2ccccc12 | inactive |
| CN(C)CCCC1(c2ccc(F)cc2)OCc2cc(C#N)ccc21 (centres undefined) | inactive |
